Measured values: PubChem BioAssay (NCI)
About 83,000 compounds went through this panel and 20% of them were active in at least one assay; those are over-represented in the sample as a whole.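 For each line, cells grew in 96-well plates with the test compound present at a single concentration for 48 hours.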 Activity calls are given as the source filed them. Rule for the calls: active = growth percent below 10; inactive = the rest.

The molecules below were run on SK-MEL-2 melanoma (assay: NCI-60 one-dose screen, 48 h (100 = growth as untreated, 0 = no growth, -100 = all killed)). Details: 10 µM unless noted.
For `O=C(Nc1cccc(F)c1)c1cc(=O)[nH]c2cc(Br)ccc12`, the growth was 41.2% (inactive). With `COC(=O)[C@]12CCC(C)(C)C[C@H]1C1=CC[C@@H]3[C@@]4(C)C/C(=C/c5cccnc5)C(=O)C(C)(C)[C@@H]4CC[C@@]3(C)[C@]1(C)CC2` the growth was -70.3% [100 µM] (active). In the case of `N#C/C(C(=O)c1ccccc1)=C1/C(=O)Nc2ccc(Br)cc21`, the growth is reported as 113% (inactive). `COc1ccc(-c2cc(-c3ccc(Cl)cc3)nc(NCCCCNc3ccnc4cc(Cl)ccc34)n2)cc1` was tested, and the growth was 78% (inactive). With `CCCSc1nc(N)nc2nc[nH]c12` the growth was 106% (inactive). With `CCN(CC)c1ccc2cc(NC(=O)OCCNC(=O)CCNC(=O)[C@H](CC(C)C)NC(=O)C(C)(C)NC(=O)C(C)(C)NC(=O)[C@H](CC(C)C)NC(=O)CCNC(=O)C(C)(C)NC(=O)[C@H](CC(C)C)NC(=O)CCNC(=O)[C@@](C)(CC)NC(=O)[C@H](C)NC(=O)CCNC(=O)C(C)(C)NC(=O)[C@H](C)NC(=O)[C@@H]3CCCN3C(=O)[C@@](C)(CC)NC(=O)[C@H](Cc3ccccc3)NC(=O)C3CCCN3C(=O)C(C)(C)NC(=O)C3CCCN3C(=O)C(C)(C)NC(C)=O)c(=O)oc2c1` (stereo partly drawn) the growth was -80.4% (active). With `C=C(C)[C@@H]1CC[C@]2(C(=O)N3CCN(C)CC3)CC[C@]3(C)[C@H](CC[C@@H]4[C@@]5(C)C/C(=C/c6ccncc6)[C@H](O)C(C)(C)[C@@H]5CC[C@]43C)[C@@H]12` the growth was -60.1% [100 µM] (active). `CC[C@@](C)(NC(=O)[C@H](C)NC(=O)CCNC(=O)C(C)(C)NC(=O)[C@H](C)NC(=O)[C@@H]1CCCN1C(=O)[C@@](C)(CC)NC(=O)[C@H](Cc1ccccc1)NC(=O)C1CCCN1C(=O)C(C)(C)NC(=O)C1CCCN1C(=O)C(C)(C)NC(C)=O)C(=O)NCCC(=O)N[C@@H](CC(C)C)C(=O)NC(C)(C)C(=O)NCCC(=O)N[C@@H](CC(C)C)C(=O)NC(C)(C)C(=O)NC(C)(C)C(=O)N[C@@H](CC(C)C)C(=O)NCCC(=O)NCO` (stereo partly drawn) was tested, and the growth was -89% (active). For `C#C[C@]1(O)CC[C@H]2[C@@H]3CC=C4c5nc(Nc6ncccn6)sc5CC[C@]4(C)[C@H]3CC[C@@]21C`, the growth was 18% (inactive). With `CC(C)(C)c1cc(C(=O)N2CCC(C(=O)NCCN)CC2)cc(C(C)(C)C)c1` the growth was 97.4% (inactive). With `CCOC(=O)/C(C#N)=C(\C)CCc1ccccc1` the growth was 106% (inactive). `COc1ccc2c3ccnc(C(F)(F)F)c3n(CCCCN)c2c1` was tested, and the growth was 55.3% (inactive). For `O=C(O)c1cccc(CN2CCN(c3cc4c(cc3F)c(=O)c(C(=O)O)cn4C3CC3)CC2)c1O`, the growth was 101% (inactive). With `CCN(CC)c1ccc2cc(C(Nc3ccc(Br)c(C(F)(F)F)c3)c3nnnn3C(C)(C)C)c(=O)oc2c1` (stereo not drawn) the growth was 89.9% (inactive). In the case of `O=C(NCCCNC(=O)OCc1ccc2c(Br)cc(Br)c(O)c2n1)OCc1ccc2c(Br)cc(Br)c(O)c2n1`, the growth is reported as -6.76% (active). In the case of `C[N+](C)(C)c1ncnc2[n-]cnc12`, the growth is reported as 107% (inactive). `O=S(=O)(c1ccc(N/N=C\c2ccccc2Cl)cc1)c1ccc(N/N=C/c2ccccc2Cl)cc1` was tested, and the growth was 89.1% (inactive). With `CCCOc1ccc(-c2nc(-c3ccc(N)cc3)cs2)cc1` the growth was 107% (inactive). With `O=C(NCc1ccc(Cn2c(=O)sn(-c3ccccc3)c2=O)cc1)OCc1ccc2c(Br)cc(Br)c(O)c2n1` the growth was -52.4% (active). `N#CCCc1c[nH]c2ccccc12` was tested, and the growth was 88.4% (inactive). In the case of `C=CCCCCCCCCC(=O)OC(C)C`, the growth is reported as 101% (inactive). For `COc1cc2c(cc1OCCCCCOc1ccc(-n3c(C)nc4ccccc4c3=O)cc1)N=C[C@@H]1CCCN1C2=O`, the growth was -8.38% (active). With `Cc1cccc(/C=C2\N=C(c3ccccc3)N(c3ccc(S(N)(=O)=O)cc3)C2=O)c1` the growth was 102% (inactive). `Clc1ccc(/C=N/Nc2nc3ccccc3s2)c(Cl)c1` was tested, and the growth was 112% (inactive). `CCOC(=O)COc1c(C)cc(SSc2cc(C)c(OCC(=O)OCC)c(C)c2)cc1C` was tested, and the growth was 100% (inactive). For `Nc1nc(Nc2ccccc2)c2ncn(Cc3cc4c(cc3Br)OCO4)c2n1`, the growth was 36.9% (inactive). With `CCOC(=O)c1c[nH]n2c(=S)ncnc12` the growth was 94.8% (inactive). For `CC1(C)CC[C@]2(C(N)=O)CC[C@]3(C)C(=CC[C@@H]4[C@@]5(C)C/C(=C/c6cccnc6)C(=O)C(C)(C)[C@@H]5CC[C@]43C)[C@@H]2C1`, the growth was -57.5% [100 µM] (active).
